Measurements taken from ChEMBL document CHEMBL4513216, “Probing the Open Global Health Chemical Diversity Library for Multistage-Active Starting Points for Next-Generation Antimalarials” (ACS Infect Dis, 2020).
Among all 69,000 compounds or so, about 8,600 (12%) showed an effect of 50% or more. The sample as a whole holds a higher share of strong results than the screen did.

What follows are compounds tested on Plasmodium berghei (assay: Screen against P. berghei liver stage (PbLuc), transformed with Luciferase, at 10uM). Settings: tested at 10 uM.
Assay type: functional, HepG2
For `COc1cccc(C=CCCN2CCN(S(C)(=O)=O)CC2)c1`, the INHIBITION was -104%.
`N#Cc1cccc(N2CC3(CCN(C(=O)C4CC=CC4)C3)CC2=O)c1` (stereo not given) was tested, and the INHIBITION was 13.6%.
`CCC(NC(=O)C1CCN(S(C)(=O)=O)CC1)c1ccc(C)cc1C` (stereo not given) gave an INHIBITION of 88%.
`Cc1nsc(N2CCN(CC(=O)N(C3CC3)C(C)C3CC3)CC2)n1` (stereo not given) was tested, and the INHIBITION was 22.6%.
Work on `O=S(=O)(N1CCOCC1)N1CCOC(CCc2ccccc2)C1` (stereo not given) yielded an INHIBITION of -23.4%.
`Cc1ccccc1-n1cc(C2=CCN(CCN3CCOCC3)CC2)cn1` showed an INHIBITION of 19.4%.
`CC(c1nc(C2CC2)no1)N(C)Cc1ccc2c(c1)OCCO2` (stereo not given) gave an INHIBITION of 12.3%.
In the case of `O=C(c1cc(=O)c(OCc2ccccc2F)co1)N1CCCC1`, the INHIBITION is reported as -51.9%.
`CN(C)CC1(O)CCN(C(=O)Cc2ccc3c(c2)CCC3)C1` (stereo not given) was tested, and the INHIBITION was 19.5%.
For `CN(C)C(=O)N1CCC2(CC1)CCN(c1ncccn1)C2`, the INHIBITION was -26.1%.
`Cc1n[nH]c(C)c1C1COCCN1C(=O)Cc1ccccc1F` (stereo not given) was tested, and the INHIBITION was 83.4%.
In the case of `O=C1CCC2(CCNCC2)CN1Cc1nncn1CCc1ccccc1`, the INHIBITION is reported as 0.348%.
For `CN1CCCN(C(=O)c2cccn2-c2ccc3c(c2)OCCO3)CC1`, the INHIBITION was 6.99%.
For `CC(C)(C)CN[C@@H]1CO[C@H](CNC(=O)Nc2ccccc2)[C@H]1O`, the INHIBITION was 41.1%.
`CN(Cc1ccc(CCC(C)(C)O)cc1)Cc1cccnc1` showed an INHIBITION of 57.1%.
Compound `CO[C@H]1CO[C@@]2(CCCN(C(=O)N3CCCC3)C2)C1` has an INHIBITION of 45.7%.
With `COc1cc(C(=O)O)cc(I)c1OCC(=O)NCCc1ccccc1` the INHIBITION was 25.5%.
`Cc1nc(C(=O)N2CCCC(n3cncn3)C2)cs1` (stereo not given) gave an INHIBITION of 31.1%.
With `Fc1ccc(C2(CNC3=NCCN3)CCCC2)cc1` the INHIBITION was 27.6%.
For `NC(=O)CN1CCOCC(Cc2cccc(F)c2)C1` (stereo not given), the INHIBITION was -44.2%.
In the case of `Cc1nccn1CC1CCN(C(=O)c2ccccc2)CC1`, the INHIBITION is reported as 67.4%.
Work on `CC(=O)N1CCCC2(C1)CN(C(=O)C1CCCCC1)CCO2` (stereo not given) yielded an INHIBITION of 9.97%.
For `COC1COC2(CCN(Cc3ccc4c(c3)OCO4)CC2)C1` (stereo not given), the INHIBITION was -39.3%.
For `CCOCC(=O)N1CCc2c(ncnc2N2CCOCC2)C1`, the INHIBITION was -68.2%.
Compound `COCC1CN(C(=O)Cc2cccs2)Cc2nnn(C)c21` (stereo not given) has an INHIBITION of 26.3%.
With `Cn1cc(CN2C[C@H]3CCC[C@@]3(COc3ccccn3)C2)cn1` the INHIBITION was 67.5%.
`NC(=O)c1ccc(NC(=O)Cn2cc(-c3ccccc3)ncc2=O)cc1` was tested, and the INHIBITION was 26.8%.
With `Cc1oc(C)c(C(=O)NCc2cccc(C(N)=O)c2)c1C` the INHIBITION was -39.7%.
Compound `O=C(CCN1CCCCO1)N1CCC(CO)(Cc2ccccc2)CC1` has an INHIBITION of -9.44%.
Compound `COCc1cc(CN(C)C(=O)CCC(=O)Nc2cc(C)ccc2F)n[nH]1` has an INHIBITION of 34.4%.
Compound `CC(=O)Nc1nc(C2CCN(CC(N)=O)CC2)cs1` has an INHIBITION of 63.7%.
With `Cc1cc(CN2Cc3ccccc3CC2c2nnc(C)o2)on1` (stereo not given) the INHIBITION was -8.3%.
Compound `Cc1nn(C)c2cnn(Cc3ccc(C(=O)N4CCN(C)CC4)o3)c12` has an INHIBITION of 65.6%.
Compound `Cc1nc[nH]c1C(=O)N1CCCC2(CN(C)C(=O)O2)C1` (stereo not given) has an INHIBITION of 3.69%.
`O=C1[C@@H]2CN(C3CCOCC3)C[C@H]2CCN1CC1CC1` showed an INHIBITION of 3.81%.
`CO[C@@H]1CO[C@@]2(CCCN(C(=O)C3CC=CC3)C2)C1` gave an INHIBITION of 53%.
For `COC(=O)c1ccc(CN2CCC(c3n[nH]c(C)n3)CC2)s1`, the INHIBITION was 16.3%.
For `O=C(CCNC(=O)c1ccoc1)Nc1ccccc1F`, the INHIBITION was 21.9%.
`Cc1ccc(OCCN2CCCC(c3cc(C(N)=O)[nH]n3)C2)cc1` (stereo not given) was tested, and the INHIBITION was 15.3%.
`Cc1cccc(CN2CC[C@H]3[C@H]2CCN3C(=O)c2cnn(C)c2)n1` gave an INHIBITION of -0.554%.
For `O=C(c1cccnc1)N1CC(S(=O)(=O)c2ccc(Cl)cc2)C1`, the INHIBITION was 29.7%.
Compound `COC(=O)c1cccc(C(=O)N2CCN(c3cc(Cl)ccc3C)CC2)n1` has an INHIBITION of 66.4%.
`Cc1nc(-c2ccc(S(=O)(=O)N3CCSC3)cc2)co1` gave an INHIBITION of 39.6%.
With `CCc1ccc(S(=O)(=O)Nc2ccn(CC(=O)OC)n2)cc1` the INHIBITION was -74%.
`CCNc1nc(-c2cccnc2)c(-c2ccnc(NS(C)(=O)=O)n2)s1` showed an INHIBITION of 47.1%.
Work on `CCNC(=O)N1CCC(NC(=O)NCCc2ccc(C)cc2C)C1` (stereo not given) yielded an INHIBITION of 51.7%.
Compound `Cc1cc(CN2C[C@@H]3CCCO[C@@H]3[C@H](N(C)C(C)C)C2)no1` has an INHIBITION of 71.6%.
`Cc1cnc(N2C[C@@H]3[C@@H](C2)OCC(=O)N3CC(C)C)nc1` gave an INHIBITION of 40.8%.
In the case of `Cc1csc(CN(C)C(=O)Nc2cnn(CC3CCCO3)c2)n1` (stereo not given), the INHIBITION is reported as 0.825%.
Compound `CC(C)c1noc(CS(=O)(=O)CC(=O)NCc2ccccc2)n1` has an INHIBITION of 10.6%.
With `O=C(C1CCOCC1)N1CCO[C@@H]2[C@@H](OCc3ccncc3)CC[C@@H]21` the INHIBITION was 23.6%.
With `Cc1ncc(CN(C)Cn2nc(-c3ccccc3)oc2=O)s1` the INHIBITION was 3.41%.
Work on `CCCN1CCC2(C1)c1ccccc1S(=O)(=O)N2C` (stereo not given) yielded an INHIBITION of 13.7%.
With `CN(C)c1ncc(-c2cc(C(=O)NCCC#N)n(CC3CC3)c2)cn1` the INHIBITION was -2.35%.
In the case of `CC(C)c1nc(CN(C)C2CCN(CCNS(C)(=O)=O)C2)no1` (stereo not given), the INHIBITION is reported as 53.3%.
`Cc1nc(NC(=O)c2c(-n3cnnn3)sc(C)c2C)sc1C` was tested, and the INHIBITION was 92.5%.
`CN(C(=O)c1ccnn1C)[C@@H]1CCC[C@@H](Oc2ccccc2)[C@@H]1O` showed an INHIBITION of 34%.
For `CN(C)C(C(=O)N1CCC(c2ncc[nH]2)CC1)c1ccc2c(c1)OCO2` (stereo not given), the INHIBITION was 14.3%.
Work on `Cc1ccccc1N1CCN(C(=O)c2ncc(F)cc2F)C(C)C1` (stereo not given) yielded an INHIBITION of 33%.
Compound `CCN(C(=O)c1nc2c(s1)CCCN2C)C(C)C` has an INHIBITION of 23.6%.
For `O=C(Cc1ccccn1)N1CCN2C[C@H](Oc3cccc(F)c3)C[C@H]2C1`, the INHIBITION was 33%.
Work on `CCN(CC)S(=O)(=O)N(Cc1cccc(C)c1)Cc1ccccn1` yielded an INHIBITION of 9.63%.
In the case of `COc1c(C2CCCN2CC(=O)NCc2ccccn2)c(C)nn1C` (stereo not given), the INHIBITION is reported as 19.6%.
`Cc1c(C)n(Cc2ccncc2)c2nc3c(c(N)c12)CCCC3` gave an INHIBITION of 44.1%.
Compound `CN(Cc1cccnc1)C(CO)c1cccc(Br)c1` (stereo not given) has an INHIBITION of 85.2%.
`Cn1nnnc1SCCNC1CCN(c2ccc3c(c2)OCO3)CC1` was tested, and the INHIBITION was 65%.
`CSCC[C@@H](CO)Nc1ccc(-c2nc(-c3ccccc3F)no2)cn1` was tested, and the INHIBITION was 76.8%.
`CC(C)CCNc1nc(C(=O)NC2CC2)cs1` showed an INHIBITION of -30%.
`CCS(=O)(=O)N1CCC2(CC1)c1ncc(-c3cccnc3)n1CCN2C` showed an INHIBITION of 24.9%.
`CC(C)Nc1nc(N2CCOCC2)nc2c1CN(CC(=O)N(C)C)CC2` gave an INHIBITION of 20.5%.
Compound `O=C(NCCS(=O)(=O)N1CCc2ccccc21)c1c(O)cc(F)cc1F` has an INHIBITION of 42%.
For `Clc1cncc(N2CCCC2c2nnc3n2CCCCC3)n1` (stereo not given), the INHIBITION was -22.4%.
For `CC(NC(=O)NCCC(=O)OC(C)(C)C)c1nncn1C` (stereo not given), the INHIBITION was 25.4%.
`Nc1nc(CC(=O)N2CCCC(CCc3cccc(F)c3)C2)cc(=O)[nH]1` (stereo not given) gave an INHIBITION of 7.3%.
Work on `CCc1ncnc(N2CCOCC2C2CC2)c1F` (stereo not given) yielded an INHIBITION of 57.5%.
`Cc1ccc(NC2CCN(C(=O)CCCn3ccnc3C)CC2)nn1` was tested, and the INHIBITION was 8.64%.
Work on `COc1c(C(=O)NCC(C)Sc2ccccc2)c(C)nn1C` (stereo not given) yielded an INHIBITION of 29.1%.
For `N#Cc1ccc(OCC(O)CN2CCN(c3nccs3)CC2)cc1` (stereo not given), the INHIBITION was 87.6%.
Work on `Cc1c(C(=O)N2CCN(C)[C@@H]3CS(=O)(=O)C[C@@H]32)[nH]c2ccc(F)cc12` yielded an INHIBITION of 43%.
For `N#Cc1cc(C(F)(F)F)ccc1NCC1CCS(=O)(=O)CC1`, the INHIBITION was 56.4%.
Compound `O=C(Cc1n[nH]c(-c2cncc(Br)c2)n1)NCc1ccncc1` has an INHIBITION of 29.4%.
With `CN(Cc1ccc(OC(F)F)cc1)C(=O)CS(=O)(=O)c1ccc(Cl)cc1` the INHIBITION was 34.7%.
Compound `Cc1ccn2c(F)c(C(=O)N3CCC4(CCCN(C)C4=O)C3)nc2c1` (stereo not given) has an INHIBITION of 3.69%.
`CCN(C)C[C@@H]1CN(Cc2cccc(Cl)c2)C[C@@H]1CO` gave an INHIBITION of 43.3%.
For `COc1ccc(OC)c2c(C)cc(N(C)CCO)nc12`, the INHIBITION was 0.897%.
`CC1CN(Cc2noc(C3CC3)n2)CCN1Cc1noc(C2CC2)n1` (stereo not given) showed an INHIBITION of 33.8%.
For `CCC(=O)Nc1ccc2c(c1)C1(CCOCC1)CN2CCOC`, the INHIBITION was 55.7%.
`COc1ccccc1NCc1cscn1` showed an INHIBITION of 27.5%.
In the case of `Cc1ccc(C2(O)CCN(C(=O)CCn3ccc(=O)[nH]c3=O)CC2)nc1`, the INHIBITION is reported as 82%.
Work on `O=S(=O)(CCN1CCCC1Cn1cncn1)c1ccccc1` (stereo not given) yielded an INHIBITION of -43.6%.
`CN(C)Cc1cnc2n1CCN(Cc1ccsc1)CC2` gave an INHIBITION of 16.8%.
`COCC1c2c(cnn2C)CCN1C(=O)c1cccn1C` (stereo not given) gave an INHIBITION of 46.6%.
Compound `CCN(CCOC)C(=O)c1ccc2c(c1)nc(N1CC[C@H](O)C1)n2C` has an INHIBITION of 1.74%.
`CN1CCN(Cc2cn3c(n2)CNCC3)CC1` gave an INHIBITION of 36.4%.
`Cc1cnn(C2CCCN(C(=O)Cc3n[nH]c4ccccc34)C2)c1` (stereo not given) was tested, and the INHIBITION was 33.7%.
With `N#Cc1ccc(OC2CCN(C(=O)c3ccc4c(c3)OCO4)CC2)nc1` the INHIBITION was 40.9%.
Work on `OCCOCc1ncn2c1CN(Cc1cccs1)CCC2` yielded an INHIBITION of 21.8%.
In the case of `CC1CCC(NS(=O)(=O)CC(=O)Nc2ccccc2N2CCCC2)CC1` (stereo not given), the INHIBITION is reported as -52.2%.
Work on `COCCNc1ccc(CNCc2cnc3nc(C)cc(C)n23)cc1` yielded an INHIBITION of -45.7%.
In the case of `Cc1cnn(CC2CCCN2C(=O)c2csc(C3CC3)n2)c1` (stereo not given), the INHIBITION is reported as -23.9%.
Compound `O=C(COCC(=O)N(c1ccccc1)c1ccccc1)N1CCCC1` has an INHIBITION of -7.27%.
Compound `CN(C)Cc1cnc2n1CCN(C(=O)NC1CCCC1)CC2` has an INHIBITION of 43.8%.
`Cn1cccc1C(=O)N1CCO[C@@H]2CN(Cc3ccco3)C[C@@H]2C1` gave an INHIBITION of 15.8%.
`c1c2c(nn1CC1CCOCC1)C(CNC1CCOCC1)OCC2` (stereo not given) showed an INHIBITION of -44.2%.
`CCN(CCn1cccn1)Cc1nc(-c2ccoc2)oc1C` was tested, and the INHIBITION was -31.9%.
